CBX7 AlphaScr: CBX7 chromodomain binding inhibitors, primary screen, biochemical, AlphaScreen. 66,000 tested, 1.1% active. normalised signal (fraction of DMSO) (concentration not given with the values). Chromobox protein homolog 7 (Homo sapiens), O95931. AID 1224903, 2016. AlphaScreen His6-CBX7 / biotin-H3K27me3 peptide binding; hits give low values; in the data active means normalised signal below about 0.5
Target sequence (O95931 whole entry, looked up): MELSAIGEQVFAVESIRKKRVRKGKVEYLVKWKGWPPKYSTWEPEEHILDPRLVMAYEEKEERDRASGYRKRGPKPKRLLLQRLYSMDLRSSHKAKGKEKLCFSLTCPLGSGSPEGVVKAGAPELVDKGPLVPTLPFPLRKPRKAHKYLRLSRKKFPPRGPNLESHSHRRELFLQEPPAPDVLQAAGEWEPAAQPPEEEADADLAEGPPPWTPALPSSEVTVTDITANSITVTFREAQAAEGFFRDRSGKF
Starred values were filed as active, the others as inactive; ! = not active in a repeat. Many of the other results were omitted from the sample, so hits are more common in it than they were.

SMILES | CBX7 AlphaScr
Cc1ccn2c(-c3csc(Nc4ccccc4Cl)n3)c(C)nc2c1 | 0.83
O=c1c2ccccc2nc(SCc2c(F)cccc2F)n1Cc1ccc2c(c1)OCO2 | 0.88
Cc1ccc2nc(SCC(=O)Nc3nccs3)[nH]c2c1 | 0.82
Cc1nnc(NC(=O)c2ccc(S(=O)(=O)N3CCCCCC3)cc2)o1 | 0.002*
O=C(NCc1ccccc1)c1cn(-c2ccccc2)nc1-c1cccnc1 | 1
CN1CCN(C(=O)c2nn3c(C(F)(F)F)cc(-c4cccs4)nc3c2Br)CC1 | 1
CCOc1ccc(NCC(O)Cn2c(C)c(C)c3ccccc32)cc1 (stereo not drawn) | 0.43*
Cc1nn(Cc2ccc(Cl)c(Cl)c2)c(C)c1NC(=O)c1cc(-c2cccs2)on1 | 0.97
Cc1ccc(NC(=O)Cn2cnc3sc(C(=O)N4CC(C)CC(C)C4)c(C)c3c2=O)cc1Cl (stereo not drawn) | 0.95
c1ccc(C(c2ccccc2)N2CCN(CCCc3c[nH]c4ccccc34)CC2)cc1 | 0.5
CCCN(CCC)S(=O)(=O)c1ccc(C(=O)Nc2nnc(-c3ccc(Cl)s3)o2)cc1 | 1
O=C(CC1(O)C(=O)N(CCc2ccccc2)c2ccc(Cl)cc21)c1cccnc1 (stereo not drawn) | 0.6
CCOc1ccc(-n2c(Cc3cc(=O)[nH]c(=O)[nH]3)nnc2SCC(=O)N2CCCCC2)cc1 | 0.84
COc1cc2c(C(=O)Nc3ccc(F)c(Cl)c3)cn(C)c(=O)c2cc1OC | 1.1
O=C1CC(N2CCN(Cc3ccc4c(c3)OCO4)CC2)C(=O)N1CC(c1ccccc1)c1ccccc1 (stereo not drawn) | 1.3
COC(=O)c1ccc(N2C(=O)CC(NCCN3CCOCC3)C2=O)cc1 (stereo not drawn) | 0.92
Cc1cccc(CN2C(=O)CSc3ccc(C(=O)NCC4CCCO4)cc32)c1 (stereo not drawn) | 0.9
O=C(Nc1ccc(N2CCCC2=O)cc1)c1ncn[nH]1 | 0.0091*
Cc1cccc(NC(=O)CSc2nccn2-c2ccc(Cl)cc2)c1C | 0.44*
CCOC(=O)c1cnc2c(C)cc(C)cc2c1Nc1ccc(N2CCCCC2)cc1 | 0.28*
COc1ccccc1CNC(=O)C1CCCN(Cc2nc(-c3cccs3)oc2C)C1 (stereo not drawn) | 1
Cc1nc(C)c(-c2csc(Nc3ccc(Cl)cc3)n2)s1 | 0.59
CCCN(CCC)C(=O)Cn1nc(Cc2cccnc2)c2ccccc2c1=O | 0.98
CCOc1ccc(C2NCCc3c2[nH]c2ccccc32)cc1 (stereo not drawn) | 0.72
Cc1ccc(Nc2c(-c3ccc(Cl)cc3)nc3cc(C)ccn23)cc1 | 1
SMILES | CBX7 AlphaScr
c1csc(-c2nc3ccccn3c2Nc2ccc3c(c2)OCCO3)c1 | 0.77
O=C(c1ccc2c(c1)N(Cc1ccc(F)cc1)CCS2)N1CCN(c2ccccc2)CC1 | 0.76
COc1ccc(NCC(O)Cn2c3ccccc3c3ccccc32)cc1 (stereo not drawn) | 0.45*
CC1CCN(c2nc(-c3ccc([N+](=O)[O-])cc3)cs2)CC1 | 0.87
CCCN(C(=O)Cn1ncc2c1-c1ccccc1OC2)c1ccccc1F | 0.76
Cc1ccccc1N(C)C(=O)Cc1c(C(=O)O)[nH]c2ccccc12 | 0.98
Cc1c(CCNC(=O)c2cc(S(=O)(=O)N(C)C)c(Cl)cc2Cl)c2ccccc2n1C | 0.86
Cc1ccnc(N2C(=O)c3ccccc3C2Nc2cccc(C(F)(F)F)c2)c1 (stereo not drawn) | 1.1
CCc1ccccc1Nc1nc(-c2c(C)nc3ncccn23)cs1 | 0.77
COc1ccc(CN2CC(C(=O)NCc3ccccn3)CC2=O)cc1 (stereo not drawn) | 0.37*
CCc1ccc(NC(=O)N(Cc2ccc3c(c2)CCCN3CC)C2CCCC2)cc1 | 0.34*
CCN(CC)CCN1C(=O)Cn2c3c(c4cccc1c42)CCC3 | 1.1
CC1CC(C)CN(S(=O)(=O)c2ccc3c(c2)N(CC(=O)NCCC2=CCCCC2)C(=O)CO3)C1 (stereo not drawn) | 1
Cc1ccc(C)c(-c2[nH]c(-c3ccc(C(=O)O)cc3)nc2-c2ccccc2)c1 | 0.84
COc1ccc2nc(NC(=O)Cc3c(C(=O)O)[nH]c4ccc(Cl)cc34)sc2c1 | 0.76
COc1ccc(OC)c(NCC(O)Cn2c3ccccc3c3ccccc32)c1 (stereo not drawn) | 0.3*
Cc1ccc(S(=O)(=O)N2CCN(c3ccc4nnc(-c5ccccc5)n4n3)CC2)cc1 | 0.7
Cc1ccccc1-c1noc(-c2cc(-c3ccncc3)nc3ccccc23)n1 | 0.75
CCCCN(C)S(=O)(=O)c1ccc(C(=O)Nc2nnc(C3CC3)o2)cc1 | 0.034*
Cc1ccc(NC(=O)CSc2nnc(CNC(=O)c3ccccc3F)o2)c(C)c1 | 0.98
CCOc1cc2c(cc1OCC)C1C(C(=O)Nc3cccc(OC)c3)c3ccccc3C(=O)N1CC2 (stereo not drawn) | 0.99
Cc1ccc(Nc2c(-c3ccsc3)nc3cccc(C)n23)cc1 | 0.92
Cn1cnc2cc(NCc3cccc(Br)c3)ccc21 | 0.85
Cc1ccccc1C(=O)Nc1ccccc1-c1nc2ccccc2[nH]1 | 0.84
COc1ccc(CN2C(=O)c3cccnc3C2Nc2cc(Cl)c(OC)cc2OC)cc1 (stereo not drawn) | 0.073*
SMILES | CBX7 AlphaScr
COc1cc2c(cc1OC)C(C(=O)NCc1ccc(F)cc1)C(c1cccnc1)N(C)C2=O (stereo not drawn) | 1.1
COc1ccc(OCc2nc(C#N)c(N3CCCCCC3)o2)cc1 | 0.58
O=C(Cn1cc(S(=O)(=O)c2ccccc2)c(=O)c2ccccc21)Nc1ccc2c(c1)OCO2 | 0.94
CCCCCc1ccc(-c2ccc(C(=O)Nc3cccc(Cl)c3)cc2)nc1 | 1.1
O=C(NCc1ccc(F)cc1)[C@H](Cc1ccccc1)N1Cc2ccccc2C1=O | 0.94
CCCC(=O)Nc1cccc(-c2nc3ncccc3o2)c1C | 1
COc1ccc(Cn2c(=O)[nH]c3cc(C(=O)NCc4ccc(Cl)cc4)ccc3c2=O)cc1 | 0.98
CCc1ccccc1NC(=O)COCc1cc(-c2ccc(F)cc2)on1 | 1.1
CCOC(=O)c1cnc2ccc(OCC)cc2c1Nc1ccc2c(c1)OCO2 | 0.42*
CCCCCc1ccc(-c2ccc(C(=O)Nc3ccc(Br)cc3)cc2)nc1 | 1.1
COc1ccc(-c2cc(C(=O)Nc3cc(C(F)(F)F)ccc3Cl)c3ccccc3n2)cc1OC | 1.1
COC(=O)c1c[nH]n2c(=O)c(Cc3ccc(C)cc3)c(C)nc12 | 1.2
COC(=O)c1ccc(C(=O)NCCc2c(C)[nH]c3ccc(OCc4ccccc4)cc23)cc1 | 0.82
Cc1ccc(Nc2c(-c3cccnc3)nc3cc(C)ccn23)cc1 | 0.91
Cc1nc2c(C(=O)NC3CCC(C)CC3)c[nH]n2c(=O)c1Cc1ccccc1F (stereo not drawn) | 1.1
COc1ccc(S(=O)(=O)NCCc2c(C)[nH]c3ccc(C)cc23)cc1OC | 0.63
COc1ccc(OC)c(CNC(=O)CCCc2cn(C)c3ccccc23)c1 | 0.46*
Cc1cc(C)nc(NS(=O)(=O)c2ccc(Nc3nc(-c4ccccn4)cs3)cc2)n1 | 0.85
O=C(Nc1c2c(nc3c1CCC3)CCCC2)c1ccccn1 | 0.14*
Cc1ccccc1C(=O)NCCc1cc2ccc(C)c(C)c2[nH]c1=O | 1.1
COc1ccc(NC(=O)c2sc3ncn(CC(=O)N4CCCC4)c(=O)c3c2C)c(OC)c1 | 1.1
